A selection: hits, their analogues and other compounds. The true share with any hit is near 21%.
TDP1 cell CPT = qHTS for Inhibitors of human tyrosyl-DNA phosphodiesterase 1 (TDP1): qHTS in cells in presence of CPT; chicken DT40 Tdp1-/-;hTDP1 cells + 20 nM CPT, ATP luminescence, 48 h; Potency, µM (top dose mostly 46.2 µM), for the others: at the top dose activity change, negative = growth inhibition, most hits filed as inhibitors; actives 12% (n = 420,000); note: potency is the fitted concentration of half-maximal effect; % is set by controls: 0 for no effect and ±100 for the full control effect; nearly all actives have a fitted effect of over 55% in size
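Chicken DT40 Tdp1-/- cells stably complemented with human TDP1 were seeded at 400 cells/well in medium containing 20 nM camptothecin, exposed to pin-transferred compounds, and grown at 37 °C for at least 48 hr. Viability was read as ATP luminescence.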
ClpP mod = qHTS Assay for Activators of ClpP; ATP-dependent Clp protease proteolytic subunit (Bacillus subtilis (strain 168)), P80244; purified B. subtilis ClpP, FRET peptide cleavage, 20 min; Potency, µM (doses to about 57.5 µM), without a hit: at the top dose activity change, negative = active; actives 1.9% (n = 340,000); AID 651965, 2013; active = well fitted falling curve with a large enough effect; inconclusive = small, poorly fitted or top-dose-only effect; inactive = no such curve, though single readings can be large or run the other way; note: potency is the fitted concentration of half-maximal effect; the source files actives as falling curves though it sought activators and does not explain the sign; nearly all actives have a fitted effect of over 65% in size
Target sequence (P80244 whole entry, looked up): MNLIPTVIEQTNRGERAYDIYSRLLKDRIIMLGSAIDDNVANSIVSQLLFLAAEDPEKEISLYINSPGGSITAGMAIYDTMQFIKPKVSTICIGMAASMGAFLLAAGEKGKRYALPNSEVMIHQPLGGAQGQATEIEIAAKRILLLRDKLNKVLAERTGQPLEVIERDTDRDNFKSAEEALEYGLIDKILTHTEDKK
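Purified B. subtilis ClpP, 10 microg/mL final in Tris/HCl pH8 with KCl, BSA, glycerol and Tween-20, cleaved an Abz/nitrotyrosine-quenched decapeptide. Fluorescence (ex 320, em 430) was read at 0 and 20 min at room temperature. Delta was normalized to 5.8 microM ADEP and DMSO/no-enzyme controls.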
D3 ag = qHTS of D3 Dopamine Receptor Agonist: qHTS | D3R DiscoveRx beta-arrestin cells, luminescence, 90 min | max activation, % | AID 652048, 2013 | D(3) dopamine receptor (Homo sapiens), P35462 | actives 0.58% (n = 410,000); in the data active = max activation above about 30%; note: 0% is about no effect
Target sequence (P35462 whole entry, looked up): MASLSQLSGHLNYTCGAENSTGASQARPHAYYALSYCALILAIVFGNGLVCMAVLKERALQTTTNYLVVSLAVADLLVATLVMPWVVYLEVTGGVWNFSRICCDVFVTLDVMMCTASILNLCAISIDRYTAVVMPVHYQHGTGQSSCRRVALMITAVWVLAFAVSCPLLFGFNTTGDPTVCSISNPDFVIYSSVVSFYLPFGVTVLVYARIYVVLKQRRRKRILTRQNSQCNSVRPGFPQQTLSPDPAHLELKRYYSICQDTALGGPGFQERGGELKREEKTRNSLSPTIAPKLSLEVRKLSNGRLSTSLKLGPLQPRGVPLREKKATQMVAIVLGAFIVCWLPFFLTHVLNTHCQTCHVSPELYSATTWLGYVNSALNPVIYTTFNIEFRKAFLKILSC
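Agonist-mode cell screen: cells plated at 1500/well and incubated overnight at 37 °C, then exposed to library compounds for 90 min at 37 °C. Detection reagent was added for 30–60 min at room temperature, and luminescence was read.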
IL-1B inflam inh = qHTS for Inhibitors of Inflammasome Signaling: IL-1-beta AlphaLISA Primary Screen; activity change, % at 57.5 µM; THP-1 LPS/ATP IL-1B secretion, AlphaLISA, 16 h; hits give low values; actives 4.7% (n = 360,000); in the data active = activity change below about -50%; inconclusive = mostly about -30% to -49%; note: % is set by controls: 0 for no effect and ±100 for the full control effect
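Secreted IL-1B measured by AlphaLISA bead assay after 16 h compound exposure of THP-1 cells; compounds (final up to 57.5 uM) added 1 h before LPS (250 ng/mL) and ATP (1.25 mM) stimulation; lower signal means less secretion.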
DT40 TDP1 no CPT = qHTS for Inhibitors of human tyrosyl-DNA phosphodiesterase 1 (TDP1): qHTS in cells in absence of CPT | DT40 Tdp1-/- hTDP1 cells, no CPT, ATP luminescence, 48 h | Potency, µM (titrated, usually from 46.2 µM), for the others: at the highest dose activity change, negative = growth inhibition, most hits filed as inhibitors | actives 15% (n = 420,000) | AID 686978, 2013; note: potency is the fitted concentration of half-maximal effect; % is set by controls: 0 for no effect and ±100 for the full control effect; nearly all actives have a fitted effect of over 55% in size
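Compound effects on proliferation are scored in DT40 Tdp1-/-;hTDP1 cells in the absence of CPT. ATP levels (CellTiter-Glo luminescence) are recorded after a ≥48 hr, 37 °C incubation.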
D3 antag = qHTS of D3 Dopamine Receptor Antagonist: qHTS; max response, negative = inhibition, %; actives 2.5% (n = 360,000); D3R cells, DiscoveRx beta-arrestin luminescence, antagonist mode; hits give low values; AID 652054, 2013; D(3) dopamine receptor (Homo sapiens), P35462; in the data active = max response below about -50%; inconclusive = no clear call, values can overlap the other calls; note: % is set by controls: 0 for no effect and ±100 for the full control effect
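Cells expressing the human receptor were seeded at 1500 cells/well, incubated overnight at 37 degrees C in 5% CO2, then exposed to library compounds with dopamine controls for 90 minutes at 37 degrees C before luminescent detection.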
Starred values were filed as active, the others as inactive; ? = inconclusive; nt = no result shown; [ ] = remark or other dose. Unless noted, calls come from the whole dose curve; as a rule, active = well fitted inhibition curve with a large enough effect; inconclusive = small, poorly fitted or top-dose-only effect; inactive = flat fitted curve, though single readings scatter.

SMILES | TDP1 cell CPT | ClpP mod | D3 ag | IL-1B inflam inh | DT40 TDP1 no CPT | D3 antag
C=CCN(CC=C)C(=O)C1c2ccccc2Oc2ccccc21 | 26µM* | 0% | -6 | 0 | ? | -2
CN1CCN(c2ccc([N+](=O)[O-])cc2C(=O)c2ccc(Br)cc2)CC1 | 2.3µM* | 0% | -9 | -3 | 5.2µM* | -56*
COCCCNc1ncnc2ccc(C)cc12 | 16µM* | -10% | 0 | 26 | 18µM* | 11
CCOC(=O)Cn1c(CN2CCN(C(=O)c3ccco3)CC2)nc2c1c(=O)n(C)c(=O)n2C | 2% | 0% | -5 | 1 | 13% | 19
O=C(Nc1ccc(F)cc1)Nc1ccc(S(=O)(=O)N2CCCC2)cc1 | ? | -1% | -4 | -18 | ? | -6
Cc1cc(OC(=O)c2ccco2)c(Sc2ccccc2[N+](=O)[O-])c(=O)o1 | ? | nt | 4 | 7 | 18µM* | -21
COc1ccc(NC(=O)C2CCN(S(=O)(=O)c3cn(C)cn3)CC2)cc1Cl | -17% | 0% | -5 | nt | -15% | nt
O=[N+]([O-])c1ccc(/C=N/NC(=S)Nc2ccccc2)o1 | 15µM* | -5% | -1 | -6 | 23µM* | -15
Cc1ccnc2c(N)cccc12 | ? | 0% | nt | nt | 13µM* | nt
CCCCCCCCN1C(=O)[C@H](CC(=O)NCC23CC4CC(CC(C4)C2)C3)C[C@@]2(C(=O)OCC)CCCC=C12 | ? | -1% | -3 | 4 | 18µM* | -17
Cc1ccc(NC(=O)COc2ccc(/C=C3/SC(=Nc4ccccc4)N(Cc4cccnc4)C3=O)cc2)cc1 | 5.2µM* | 1% | 0 | -2 | 6.5µM* | 52
CC(C)(C)c1ccc(-c2nc(C#N)c(NCc3cccnc3)o2)cc1 | -27% | 32µM* | -9 | -21 | ? | 19
CC(C)(C)c1cc(NC(=O)CSc2nnc(NCc3ccccc3)s2)n(-c2ccccc2)n1 | ? | 0% | 7 | 1 | ? | 8
CC(=O)Nc1cccc(-c2ccnc3c2CC(C(=O)NCC2CCOCC2)O3)c1 (configuration not stated) | 2.6µM* | -14% | 4 | 0 | 2.3µM* | 19
c1ccc(OCCOc2cccc3cccnc23)cc1 | -15% | -5% | 2 | -23 | -28% | 19
COc1ccc(OCCn2c(C)nc3ccccc32)cc1 | ? | 2% | 3 | ? | ? | -6
COc1ccccc1-c1nc(C#N)c(N2CCN(Cc3ccccc3)CC2)o1 | ? | 28µM* | -7 | -17 | 23µM* | -3
CCOC(=O)N1CCN(C(=O)Cc2ccccc2[N+](=O)[O-])CC1 | -21% | 5% | 0 | 22 | 5% | 2
COc1ccc2cc3cc(C(=O)NCC4CCCO4)oc3nc2c1 (configuration not stated) | 1% | 43% | 2 | -56* | -11% | -8
CCCN1CNc2c(c(=O)[nH]c(=S)n2CCc2ccccc2)C1 | -9% | nt | -8 | 17 | -19% | -11
CC(C)CN(C(=O)C(c1ccccc1)c1ccccc1)c1c(N)n(CC(C)C)c(=O)[nH]c1=O | 6% | nt | 5 | 0 | -15% | 1
O=C(O)c1ccccc1SCCS(=O)(=O)c1ccc(Cl)cc1Cl | 3% | -1% | 2 | 36 | -28% | 9
Cc1ccc(NC(=O)N2CCN3CCCCC3C2)cc1F (configuration not stated) | 1% | -3% | -12 | nt | 1% | nt
c1ccc(-c2cc3ccccc3[nH]2)cc1 | -22% | 5% | -7 | 13 | -10% | -2
CCC(=O)N1CCC1(C)C(=O)NCc1ccccc1SC (configuration not stated) | -13% | -5% | 2 | -4 | -14% | 1
SMILES | TDP1 cell CPT | ClpP mod | D3 ag | IL-1B inflam inh | DT40 TDP1 no CPT | D3 antag
COc1ccc(C(=O)N(C)Cc2ccon2)cc1OC1CCN(C(C)C)CC1 | -3% | 2% | 1 | -3 | -3% | 6
CCOc1ccc(C(=O)N/N=C/c2ccc(-c3ccc(S(=O)(=O)Nc4ncccn4)cc3)o2)cc1 | -4% | 28µM* | 1 | -11 | -6% | -11
Cc1cc(C=C2C(=O)c3ccccc3C2=O)c(C)n1-c1ccc(Cl)cc1 | -23% | -1% | -5 | 7 | ? | -18
CN1/C(=C\C(=O)C[n+]2cccc(C(N)=O)c2)C(C)(C)c2ccccc21 | 13% | nt | -1 | 12 | -15% | 4
COc1ccc(-c2ccc(-c3nc4c(c(=O)[nH]c(=O)n4Cc4ccccc4)n3C)o2)c([N+](=O)[O-])c1 | ? | nt | -5 | -1 | 26µM* | -10
CCCCNC(=S)N/N=C/c1ccc(C)s1 | ? | -1% | 2 | 0 | ? | 8
COc1ccc(-c2cnnn2-c2ccc(NC(=O)c3c(F)cccc3F)cc2)cc1 | 12µM* | 0% | -1 | nt | 26µM* | nt
NC(=O)c1c(C(F)(F)F)cc(-c2ccccc2)nc1NCCO | -24% | 22µM* | -1 | 5 | -15% | 11
CCOC(=O)c1ccc(NC(=O)CN2c3ccccc3S(=O)(=O)c3ccccc32)cc1 | ? | ? | 15 | nt | ? | nt
CCC(c1nnnn1-c1c(C)cccc1C)N1CCN(c2cccc(C(F)(F)F)n2)CC1 (configuration not stated) | ? | ? | -13 | 71 | 15µM* | -68*
CCSc1nnc(NC(=O)c2cccc(S(=O)(=O)N(C)c3ccccc3)c2)s1 | 0% | -7% | 1 | 4 | -6% | 1
CCC1CN(Cc2cn[nH]c2-c2ccc(OC)cc2)Cc2cc(OC)ccc2O1 (configuration not stated) | -4%[9.04 µM] | nt | nt | nt | ? | nt
CCc1ccc2[nH]c(=O)c(CN(Cc3ccccc3)C(=O)Nc3ccccc3OC)cc2c1 | ? | -21% | 0 | -59* | ? | -7
COc1ccc(Nc2cc(C)nc(NCc3ccccc3)n2)cc1 | 5.2µM* | nt | -13 | -99* | 4.6µM* | -29
OCCN(CCO)c1ncnc2c1cnn2-c1ccc(F)cc1 | 0% | -15% | 7 | nt | -3% | nt
